# Source: PubChem BioAssay AID430 (Sanford-Burnham Center for Chemical Genomics, 2006)
# Out of some 63,000 compounds screened, about 1,100 (1.7%) were called active. This is one part of a sample in which actives are shown more often than they occur. Measured potencies and affinities stand elsewhere. A number with no mark means an inactive call. No stated cut-off is given here; in the data, active means cytotoxicity above about 50%; inactive means the rest.
# Experiment: HPDE-C7 pancreatic duct cell viability loss – fluorescence, HTS (AID 430);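 further: cells exposed to compound for 48 hours before viability readout; 0% = vehicle and 100% = reference cytotoxic drug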
# Settings: HPDE-C7 pancreatic duct cells viability, at 10 µM, active compounds read high
row,Structure (SMILES),cytotoxicity
1,OCc1cn(-c2ccccc2)nc1-c1ccc2c(c1)OCCO2,-21.5%
2,Cc1[nH]nc2c1C(C1CC=CCC1)C(C#N)=C(N)O2 (stereo unspecified),0.7%
3,O=C(Nc1ccc2nc(-c3ccco3)[nH]c2c1)c1cccs1,8%
4,CCOC(=O)c1ccccc1NC(=O)c1c(O)c2ccccc2n(CC)c1=O,-9.2%
5,Cn1c(=O)c2c(SCC(=O)N3CCC(Cc4ccccc4)CC3)nc(C3CC3)nc2n(C)c1=O,-3.8%
6,O=C(O)CCC(=O)N1CCc2cc(S(=O)(=O)N3CCN(c4ccc(F)cc4)CC3)ccc21,3.1%
7,O=C(c1ccco1)N1CCN(c2nc(C3CC3)nc3sc4c(c23)CCCC4)CC1,53.5% (active)
8,COc1cc2c(C#N)c(N3CCOCC3)nc(N)c2c(N)n1,37.5%
9,Cc1cc2c(c(=O)n1CCN(C)C)C(c1ccncc1)C(C#N)=C(N)O2 (stereo unspecified),13.1%
10,CCCN(CCC)S(=O)(=O)c1ccc(C(=O)Nc2nnc(-c3cc(OC)cc(OC)c3)o2)cc1,47.5%
11,CCCc1[nH]nc2c1C(c1cc(OC)cc(OC)c1)C(C#N)=C(N)O2 (stereo unspecified),-4.3%
12,OCCN(CCO)c1ncnc2c1sc1nc(N3CCOCC3)c3c(c12)CCCC3,-3.9%
13,CCN1CCN(c2ncc(C(=O)Nc3cc(Cl)ccc3OC)c3ccccc23)CC1,82.5% (active)
14,COc1ccc(C2=NOC(C(=O)NCc3ccc(F)cc3)C2)cc1 (stereo unspecified),63.5% (active)
15,CCOC(=O)N1CCN(c2ccc(C(=O)c3ccccc3)cc2F)CC1,7%
16,CCCn1c(=O)c(C(=O)Nc2ccncc2)c(O)c2ccccc21,31.4%
17,CN(CC(O)COc1ccc(OCC(O)CN(C)C2CCCCC2)cc1)C1CCCCC1 (stereo unspecified),7.7%
18,O=C(COc1ccccc1)N1CCN(c2ncnc3c2cnn3-c2ccccc2)CC1,-0.4%
19,COc1ccc(-c2oc(/N=C/N3CCOCC3)c(C#N)c2-c2ccc(OC)cc2)cc1,-7.7%
20,COc1ccc(CCNC(=O)c2cc3ccccn3n2)c(OC)c1OC,-7%
21,O=C(Nc1ccc(N2CCOCC2)cc1)C1CCCN(S(=O)(=O)c2ccccc2)C1 (stereo unspecified),0.2%
22,O=C(Nc1ccon1)c1cccc(S(=O)(=O)N2CCCC2)c1,-18.1%
23,Cn1c(=O)n(C)c2cc(NS(C)(=O)=O)ccc21,-29.4%
24,COc1ccc(S(=O)(=O)N(CC(=O)NCCCN(C)C)c2ccc(C)cc2)cc1OC,1%
25,Cc1cc(Nc2ccccc2)nc(-c2ccccc2O)n1,-2.9%
26,N#Cc1c(-c2ccccc2)nc(SCc2nc(N)nc(N3CCCCC3)n2)[nH]c1=O,9.2%

row,Structure (SMILES),cytotoxicity
1,Cc1ccccc1NC(=O)c1c(F)c(F)c(F)c(F)c1F,-10.5%
2,Cc1cc(NC(=O)c2cc(-c3cccs3)nc3ccccc23)no1,13.3%
3,O=C(Nc1ccccc1Cl)c1c(F)c(F)c(F)c(F)c1F,-8.2%
4,CCOc1ccc2nc(NC(=O)CN3CCC(n4nnc5cc(F)ccc54)CC3)sc2c1,55.7% (active)
5,Cc1csc(NC(=O)CSc2nc(C)cs2)n1,3.7%
6,O=C1c2ccccc2C(=O)N1CCc1nc2ccccc2c(=O)n1CCCn1ccnc1,-20.5%
7,Cc1cc(-n2c(SCCC#N)nnc2-c2cccnc2)ccc1Cl,-25%
8,Cn1c(OCc2cccnc2)nc2c1c(=O)n(Cc1ccc(Br)cc1)c(=O)n2C,50.4% (active)
9,C=C(C)COc1ccc(-c2nc(N)ncc2Oc2ccccc2OC)c(O)c1,0.9%
10,CNS(=O)(=O)c1ccc(NC(=O)C(CCSC)NC(N)=O)cc1 (stereo unspecified),0.9%
11,COc1cccc(-c2nnc(NC(C)=O)o2)c1,7.6%
12,COc1ccc(N2CCN(C(=O)c3ccc(S(=O)(=O)N4CCOCC4)cc3)CC2)cc1,3.1%
13,C=CS(=O)(=O)c1ccc(Oc2ccc(S(=O)(=O)C=C)cc2)cc1,93.9% (active)
14,Nc1nnc2c(n1)CCCC2,2.7%
15,CCCCN1Cc2cc(C(=O)c3cc(F)ccc3O)cnc2NC1=O,6.2%
16,CC(C)OCCCNC(=O)c1c(N)n(/N=C/c2ccccn2)c2nc3ccccc3nc12,28.4%
17,Cc1nnc2n(Cc3ccccc3)c(=O)c3c4c(sc3n12)CN(Cc1ccccc1)CC4,11.3%
18,COc1ccccc1N1CCN(Cc2ccco2)CC1,-25.7%
19,O=C(NCc1ccccn1)c1ccc(=O)oc1,0.8%
20,COc1ccc(C2=NOC(C(=O)NCc3ccc(F)cc3)C2)cc1OC (stereo unspecified),55.2% (active)
21,Cc1nc(SCC(=O)NCc2ccco2)c2c3c(sc2n1)CCCC3,-4.3%
22,CCCNC(=O)c1cc(-c2ccco2)on1,-2.4%
23,Cc1ccc(Nc2nc(N)nc(CN3CCN(c4ccccc4)CC3)n2)cc1Cl,72.1% (active)
24,O=S(=O)(N1CCCCC1)N1CCN(S(=O)(=O)N2CCCCC2)CC1,0.2%
25,O=C(OCc1nc2ccccc2s1)C1CCN(C2=NS(=O)(=O)c3ccccc32)CC1,1.1%
